14-3-3 Bad inh: disrupts binding of bovine 14-3-3 zeta to phospho-Bad peptide; P63103; TR-FRET 14-3-3zeta/Dy647-pBad peptide displacement, 1 h; inhibition, % at 21.7 µM; actives 0.71% (n = 220,000); AID 781;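 active = inhibition above about 70%, limit read from the data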
Target sequence (P63103 whole entry, looked up): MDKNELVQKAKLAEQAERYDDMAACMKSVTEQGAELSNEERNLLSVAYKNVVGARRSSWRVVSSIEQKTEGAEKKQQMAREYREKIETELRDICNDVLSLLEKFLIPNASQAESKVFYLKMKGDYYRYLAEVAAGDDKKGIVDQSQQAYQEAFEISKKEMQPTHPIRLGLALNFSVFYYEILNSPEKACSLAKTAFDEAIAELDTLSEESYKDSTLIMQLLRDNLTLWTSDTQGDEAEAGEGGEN
TNF necrop inh: blocks TNF-alpha induced death of Jurkat FADD-/- cells. activation (protection from cell death), % at 10 µM. Jurkat FADD-/- TNF necroptosis rescue, ATP luminescence, 24 h; 0 = TNF only, 100 = no-TNF cells. actives 0.068% (n = 220,000);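 active = activation, meaning protection from cell death, of at least 50% relative to plate controls; inactive = activation below 50%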;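 note: necroptosis triggered by 40 ng/mL TNF-alpha added together with compound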
zVAD death inh: blocks zVAD induced death of L929 cells | L929 zVAD necroptosis rescue, ATP luminescence, 24 h; with zVAD 60 µM | viability rescue, % at 10 µM | actives 0.38% (n = 220,000) | AID 1377;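 active = activation, scaled between plate controls, above about 75%, limit read from the data; inactive = activation under that limit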
Efa HMGR inh: inhibitors of class II HMG-CoA reductase from Enterococcus faecalis. purified E. faecalis HMGR, NADPH absorbance 340 nm kinetic. inhibition, % at 10 µM. actives 0.41% (n = 190,000);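 active = inhibition above a set limit, the median over all tested compounds plus 3 SD, cut at about 9.5% in these data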;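 note: enzyme runs in reverse so mevalonate oxidation gives rising NADPH absorbance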
ROMK mod: modulators of human ROMK potassium channel; actives 2% (n = 130,000); Tet-inducible ROMK, thallium flux fluorescence; actives lie on both sides; AID 1918; B-score at 10 µM;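 active = signal ratio slope over the read window, or its plate-corrected B-score, at least 3 SD from the plate mean, either direction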;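 note: B-score of the F/F0 ratio slope over 7 to 12 s after thallium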
Calpain2 inh: inhibitors of pig calpain II. purified calpain II, fluorogenic peptide substrate, 30 min. inhibition, % at 16 µM. actives 0.37% (n = 220,000). AID 1236;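 active = inhibition above about 50%, limit read from the data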
Each line names hits and unclear results; the compound was inactive in the other large screens; [ ] = remark or other dose. Most compounds without a hit are left out; they make up all but 3% or so of the library.

CCc1cc(=O)oc2cc3occ(-c4ccc(OC)c(F)c4)c3cc12	14-3-3 Bad inh 94 (no result: ROMK mod)
O=C(c1ccc(Cl)cc1Cl)N1CCC(c2nc3c(nnn3Cc3ccco3)c(=O)[nH]2)CC1	Calpain2 inh 70 (no result: ROMK mod)
FC(F)(F)c1nc(N2CCCC2)ncc1-c1nnnn1-c1ccc(Cl)cc1	none (no result: ROMK mod)
CC(C)Sc1nc2c([nH]c3ccccc32)c(=O)n1C	Calpain2 inh 82
C/C(CC(=O)Nc1ccc(Cl)cn1)=N\NC(=O)Cc1cccs1	none (no result: Efa HMGR inh, ROMK mod)
CC(C)Oc1ccc(C(=O)N/N=C/c2ccc(-c3ccc(S(=O)(=O)Nc4ncccn4)cc3)o2)cc1	none
COc1cccc(OCCNC(=O)CSc2ccc(C(F)(F)F)cc2[N+](=O)[O-])c1	none
CCOC(=O)c1c(NC(=O)COC(=O)Cn2c(C)nc3ccccc32)sc2c1CCCC2	14-3-3 Bad inh 88 (no result: ROMK mod)
COc1ccc(-c2cc(C(F)(F)F)nc(SCC(=O)NCCCN3CCOCC3)n2)cc1	none
C#CCOCCOCCOCCNc1nc(N2CCN(C(=O)[C@H]([C@@H](C)CC)n3cc(CCC(=O)O)nn3)CC2)nc(N2CCN(C(=O)[C@H](C)n3cc(CCCN=C(N)N)nn3)CC2)n1	none
NS(=O)(=O)c1ccc(CCNC(=O)c2ccc3ccccc3n2)cc1	none
CCOCC(=O)Nc1nc(-c2ccccc2)c(CC)s1	none
N#CC(C#N)=C1C=CC=CN1/C(=C\c1ccco1)C(=O)c1ccc(Br)cc1	TNF necrop inh 62 (no result: ROMK mod)
N#Cc1c(-c2ccccc2)nc(SCC(=O)Nc2nnc(C(F)(F)F)s2)[nH]c1=O	Efa HMGR inh 13
Cc1ccc(-c2nc(NCc3ccco3)c3ccccc3n2)cc1	Calpain2 inh 61 (no result: ROMK mod)
CC1CCCC(NC(=O)CN(C)S(=O)(=O)c2cnc[nH]2)C1C (centres undefined)	Efa HMGR inh 14
COCCN1C(=O)N(c2cccc(C)c2)C(=O)C1CC(=O)Nc1ccc(F)cc1 (centres undefined)	14-3-3 Bad inh 93
COC(=O)C(C(=O)OC)c1ncccc1[N+](=O)[O-]	14-3-3 Bad inh 85 (no result: Efa HMGR inh, ROMK mod)
CCCn1c(C(C)C)n[nH]c1=S	none (no result: Efa HMGR inh)
C#CCOCCOCCOCCNc1nc(N2CCN(C(=O)[C@H](C)n3cc(CCCN=C(N)N)nn3)CC2)nc(N2CCN(C(=O)[C@H](Cc3ccc(O)cc3)n3cc(CCO)nn3)CC2)n1	14-3-3 Bad inh 78
Cc1cc(N2CCN(C)CC2)nc2ccc(NC(=S)NCc3cccs3)cc12	none
COc1ccc(OC)c(S(=O)(=O)N2c3cc(F)ccc3CCC2C)c1 (centres undefined)	none (no result: ROMK mod)
CNc1ccc([N+](=O)[O-])cc1-c1nc2ccccc2[nH]c1=O	14-3-3 Bad inh 73 (no result: Efa HMGR inh, ROMK mod)
O=C(/C=C/c1ccc(Cl)cc1)NCCN1CCOCC1	none (no result: ROMK mod)
CC(C)NCCCCOc1ccc(Br)cc1Cl	none
Cc1cccc(Oc2ccc(Cl)cc2N)c1	Calpain2 inh 50
COc1nc2ccccc2nc1CCC(=O)O	none
O=C1CCC(=O)N1c1nc2n(n1)C(c1ccccc1)C=C(c1ccc(Br)cc1)N2 (centres undefined)	ROMK mod -4 (no result: 14-3-3 Bad inh)
O=S(=O)(c1ccc(Cl)cc1)c1nc(-c2ccco2)oc1N1CCOCC1	14-3-3 Bad inh 76 (no result: Efa HMGR inh)
COC(=O)c1ccccc1NC(=O)Nc1ccc(Br)cn1	none
O=C1c2ccccc2C(=O)N1CCCCSc1nnnn1-c1ccccc1	Calpain2 inh 54 (no result: ROMK mod)
N=c1n(Cc2ccccc2)c2ccccc2n1CC(O)COc1ccc(Cl)cc1Cl (centres undefined)	Calpain2 inh 52
O=C(OCc1ccccc1)N1CCOCCOCCN(C(=O)OCc2ccccc2)CCOCCOCC1	none (no result: ROMK mod)
Fc1cccc(Cl)c1CNCc1ccccc1Cl	none
O=C1c2cccc3c(Nc4ccccc4Cl)c([N+](=O)[O-])cc(c23)C(=O)N1CCO	none
CCN(c1ccccc1)S(=O)(=O)c1ccc(C(=O)Oc2ccc(C(C)=O)cc2)cc1	none
O=C1CSC(=S)N1/N=C/c1ccc(O)c(O)c1O	14-3-3 Bad inh 96 (no result: Efa HMGR inh, ROMK mod)
FC(F)(F)c1nnc2ccc(NCc3ccccc3)nn12	Calpain2 inh 92
COC(=O)c1cccc(Nc2ccc([N+](=O)[O-])cn2)c1	none
CC(=O)N1N=C(N)SC12CCCC2	Efa HMGR inh 11
CN(C)CCCNc1cc(C(C)(C)C)nc2c(-c3ccc(Cl)cc3)cnn12	14-3-3 Bad inh 79 (no result: Efa HMGR inh)
Cc1cc(OCc2nn[nH]n2)c2c(C)c(Cc3ccccc3)c(=O)oc2c1	none (no result: ROMK mod)
